Casp1 inh = qHTS Assay for Allosteric/Competitive Inhibitors of Caspase-1. Caspase-1 enzyme, Ac-WEHD-AFC fluorogenic rate. Potency, µM (top dose mostly 57.5 µM), hits mostly inhibitors. 75,000 compounds, 0.03% hits. AID 900, 2007
15-hLO inh = qHTS Assay for Inhibitors of 15-hLO (15-human lipoxygenase) | purified 15hLO-1, xylenol orange hydroperoxide absorbance | 74,000 compounds, 1.4% hits | Potency, µM (titrated, usually from 57.1 µM), actives largely listed as inhibitors; note: nearly all actives have a fitted effect of over 55% in size
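Readout: Fe(III)-xylenol orange absorbance, 573-to-405 nm ratio as reaction progress. Enzyme 40 nM purified human 15hLO-1, substrate 50 uM arachidonic acid, 6 min RT after 15 min compound preincubation; Hepes pH 7.5 buffer with Triton X-100.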
15-hLO-2 inh = qHTS Assay for Inhibitors of 15-hLO-2 (15-human lipoxygenase 2) | Polyunsaturated fatty acid lipoxygenase ALOX15B (Homo sapiens), O15296 | purified 15hLO-2, xylenol orange hydroperoxide absorbance | Potency, µM (highest dose often 57.1 µM), hits mostly inhibitors | 110,000 compounds, 0.56% hits; note: nearly all actives have a fitted effect of over 60% in size
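Purified human 15hLO-2 (50 nM final) preincubated with compounds 15 min at room temperature in 25 mM Hepes pH 7.5, 0.01% Triton X-100, then 45 uM arachidonic acid added for 90 min; hydroperoxide detected via ferrous/xylenol orange, 573/405 nm absorbance ratio.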
Caspase-7 inhib = qHTS Assay for Allosteric/Competitive Inhibitors of Caspase-7; 75,000 compounds, 0.02% hits; Potency, µM (top dose mostly 57.5 µM), actives largely listed as inhibitors; recombinant caspase-7, Ac-DEVD-AFC fluorescence rate; AID 889, 2007; P55210; active = well fitted inhibition curve with a large enough effect in the main read-out, with a control signal flat, not every such curve was filed as active; inconclusive = small, poorly fitted or top-dose-only effect, or a change in a side signal
ERK AVP inh = qHTS Assay for Inhibitors of the ERK Signaling Pathway using a Homogeneous Screening Assay; AID 995, 2007; 72,000 compounds, 0.99% hits; HEK293-V1b, vasopressin-stimulated pERK AlphaScreen; Potency, µM (highest dose often 57.5 µM), hits mostly inhibitors; note: nearly all actives have a fitted effect of over 55% in size
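Phosphorylated ERK1/2 detected via AlphaScreen bead proximity in lysates of V1b-expressing HEK293 cells given 25 nM vasopressin for 5 min after 30 min compound exposure (37 °C). AC50 from Hill equation; basal DMSO 0%, vasopressin 100%.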
Numbers stand for hits; 0 = inactive; ? = inconclusive; ! = not active in a repeat; [ ] = remark or other dose. Shown are actives, neighbours in structure and some others; about 1.7% of the full set was active somewhere. Unless noted, calls come from the whole dose curve; as a rule, active = well fitted curve in the direction sought with a large enough effect; inconclusive = small, poorly fitted or top-dose-only effect, or another doubt; inactive = no such curve, though single readings can be large; an effect the other way counts as inactive or inconclusive.

SMILES	Casp1 inh	15-hLO inh	15-hLO-2 inh	Caspase-7 inhib	ERK AVP inh
[N-]=[N+]=NCC(=O)c1c[nH]c(=O)[nH]c1=O	0[11.5 µM]	0[11.4 µM]	0[11.4 µM]	0[11.5 µM]	0[11.5 µM]
C[N+]1(C)[C@@H]2CC[C@H]1CC(OC(=O)c1c[nH]c3ccccc13)C2 (some centres undefined)	0	15.8µM	0	0	?
C[N+]1(C)C2CC[C@H]1CC(OC(=O)[C@@H](CO)c1ccccc1)C2 (some centres undefined)	0[11.5 µM]	0[11.4 µM]	0[11.4 µM]	0[11.5 µM]	0[11.5 µM]
C[C@@H]1[C@H]2C=C[C@@H]1[C@@H](c1c3ccc(=O)c(O)c-3oc3c(O)c(O)ccc13)[C@@H]2C(=O)O	0[11.5 µM]	?	?	0[11.5 µM]	0[11.5 µM]
N[C@H](Cn1ccc(=O)[nH]c1=O)C(=O)O	0	0	0	0	0
C[C@@H]1CC[C@@]2(OC1)O[C@H]1[C@@H](O)[C@H]3[C@@H]4CC[C@H]5C[C@@H](O[C@@H]6O[C@H](CO)[C@H](O[C@@H]7O[C@H](CO)[C@@H](O)[C@H](O[C@@H]8OC[C@@H](O)[C@H](O)[C@H]8O)[C@H]7O[C@@H]7O[C@H](CO)[C@@H](O)[C@H](O[C@@H]8O[C@H](CO)[C@@H](O)[C@H](O)[C@H]8O)[C@H]7O)[C@H](O)[C@H]6O)[C@H](O)C[C@]5(C)[C@H]4CC[C@]3(C)[C@H]1[C@@H]2C	0	0	0	0	31.6µM
CC(C)(C)c1cc(O)ccc1O	0	20µM	0	0[11.5 µM]	0[11.5 µM]
N[C@H](CCl)C(=O)O	0	0	0	0	0
COc1cc(C=C(C#N)C#N)cc(O)c1O	0	?	?	0	0
C[C@H](N)[C@H](O)c1ccc(O)c(O)c1	0	3.16µM!	0	0	0
COCc1cc(C)c(C#N)c(=S)[nH]1	0	1.58µM	?	0	0
CC(C)(O)[C@H]1[C@H]2OC(=O)[C@@H]1[C@]1(O)C[C@H]3O[C@]34C(=O)O[C@H]2[C@]14C (tested in a mixture with another compound)	0	0	0	0	0
N[C@@H]1CCc2cc(O)c(O)cc2C1	0	0	?	0	0
O=C(NC1(C(F)(F)F)Oc2ccc(Cl)cc2O1)N1CCC2(CC1)OCCO2 (centres undefined)	0	?	7.94µM	0	0
Cc1cccc(N2CCc3c2nc2ccccc2c3N)c1	0	0	0	0	25.1µM!
O=C1C=CC(=O)c2c1ccc1c2ccc2ccccc21	0	0	?	0	12.6µM
O=C(O)[C@@H](O)[C@@H](O)[C@@H]1[O][Sb][O][C@@H]1CO	0[11.5 µM]	0[11.4 µM]	0[11.4 µM]	0[11.5 µM]	0[11.5 µM]
O=c1cc(-c2ccc(O)c(O)c2)oc2cc(O)cc(O)c12	0	2.51µM	15.8µM	0	0
COC(C)(C)C	0	0	0	0	0
O=C(NC(=O)c1c(F)cccc1F)Nc1cc(Cl)c(OC(F)(F)C(F)C(F)(F)F)cc1Cl (centres undefined)	0	15.8µM	0	0	0
CN1C[C@@H](C(=O)N[C@]2(C)O[C@]3(O)[C@H]4CCCN4C(=O)[C@H](Cc4ccccc4)N3C2=O)C[C@H]2c3cccc4[nH]cc(c34)C[C@@H]21	0	0	0	0	0
Cc1cc[c]([Sb]2[O][C@H]([C@H](O)[C@H](O)C(=O)O)[C@@H](CO)[O]2)cc1	0[11.5 µM]	0[11.4 µM]	0[11.4 µM]	0[11.5 µM]	0[11.5 µM]
CC(C)c1nccn1Cc1ccc(Cl)cc1Cl	0[11.5 µM]	0[11.4 µM]	0[11.4 µM]	0[11.5 µM]	0[11.5 µM]
C[N+]1(C)CCO[C@@](O)(c2ccc(-c3ccc([C@]4(O)C[N+](C)(C)CCO4)cc3)cc2)C1	0	0	0	0	0
CC1=CC(=O)NP(=O)(Oc2ccc3ccccc3c2)N1 (centres undefined)	0	12.6µM	0	0	0
CN1CCN(c2ccc([N+](=O)[O-])c3[nH]o[n+](=O)c23)CC1	0[11.5 µM]	0[11.4 µM]	0[11.4 µM]	0[11.5 µM]	?
Cn1nc(-c2ccc(OCC(=O)N3CCN(Cc4ccccc4)CC3)cc2)c2ccccc2c1=O	0	0	0[2.29 µM]	0	31.6µM
N#CC(C#N)=Cc1ccc(O)c(O)c1	0	?	12.6µM	0	?
O=C1C2CC=CCC2C(=O)N1SC(Cl)(Cl)Cl (centres undefined)	0	?	0	0	15.8µM

Source: PubChem BioAssay
